# Data published in PubChem BioAssay (EPA / NIEHS).
# Values joined by “and” are separate entries in the source; they are usually repeats but may differ in a detail not shown here. Equal entries are not always repeated. Results filed as inconclusive are left out. Active and inactive are the calls of the source. How the source made its calls: active means hit-call score of the fitted dose curve at least 0.9, where 1 is the maximum; inconclusive means response in the unintended direction; inactive means score below 0.9.
# Target: Cellular tumor antigen p53 (Homo sapiens) (UniProt P04637)
# Assay: TOX21_p53_BLA_p3_ratio: Tox21 HCT-116 p53 Agonism Beta-lactamase Assay, Ratio, Phase 3 (AID 2283596)
# Excerpt: TOX21_p53_BLA_p3 is a cell-based, single-readout assay that uses HCT116, a human intestinal cell line, […] in a 1536-well plate.TOX21_p53_BLA_p3_ratio is an assay readout measuring reporter gene via receptor activity and designed using inducible reporter (beta lactamase induction) detected with GAL4 b-lactamase reporter gene. The signal is derived from the ratio of cleaved (ch2) to uncleaved (ch1) reporter gene substrate used as the measure of target activity.Data from the assay component TOX21_p53_BLA_p3_ratio was analyzed into 1 assay endpoint. This assay endpoint, TOX21_p53_BLA_p3_ratio, was analyzed in the positive analysis fitting direction relative to DMSO as the negative control and baseline of activity. Using a type of inducible reporter, gain-of-signal activity can be used to understand changes in the reporter gene as they relate to the gene TP53. Furthermore, this assay endpoint can be referred to as a primary readout, because this assay has produced multiple assay endpoints where this ratio serves a reporter gene function to understand target activity. To generalize the intended target to other relatable targets, this assay endpoint is annotated to the DNA binding intended target family, where the subfamily is tumor suppressor.
# Thawing Method: Place 14 mL of pre-warmed thaw medium into a 15 mL of conical tub. Remove the vial of cells to be thawed from liquid nitrogen and thaw rapidly by placing at 37C in a water bath with gentle agitation for 1-2 minutes. Decontaminate the vial by wiping with 70% ethanol before opening in a biological safety cabinet. Transfer the vial contents drop-wise into 14 mL of thaw medium in a sterile 15-mL conical tub. Centrifuge cells at 900 rpm for 4 minutes and resuspend in thaw medium. Transfer contents to the T75 tissue culture flask containing Thaw Medium and place flask in a humidified 37C/5% CO2 incubator. Switch to growth medium at first passage.Propagation Method: Aspirate medium, rinse once in DPBS, add 0.25% Trypsin/EDTA and swirl to coat the cell evenly. Add an equal volume of Growth Medium to inactivate Trypsin after 2-3 minutes incubation at 37C. Centrifuge cells at 900 rpm for 4 minutes and resuspend in growth medium. Cell should be passage or fed at least twice a week.Assay Protocol: Harvest cells from culture in growth medium and resuspend in assay medium. 2.2 Dispense 4000 cells/5 uL/well into 1536-well black/clear bottom plates using a Multidrop dispenser. After the cells were incubated at 37C for 5 hours, 23 nL of compounds dissolved in DMSO were transferred to the assay plate by a PinTool resulting in a 217-fold dilution. Incubate the plates for 16 hours at 37C, 5% CO2. Add 1 uL of 6X LiveBLAzer FRET B/G (CCF4-AM) Substrate Mixture to each well using a BioRAPTR dispenser and incubate the plates at room temperature for 2 hours. Measure fluorescence intensity at 460 and 530 nm emission and 405 nm excitation by an Envision detector. Data is expressed as the ratio of 460nm/530nm emissions. Add 4 uL of Cell-titer Glo to each well using BioRAPTR and incubate the plates at room temperature for 2 hours. Measure fluorescence intensity by a VewLux plate reader.
# Sequence of Cellular tumor antigen p53 (Homo sapiens) (P04637 whole entry, looked up): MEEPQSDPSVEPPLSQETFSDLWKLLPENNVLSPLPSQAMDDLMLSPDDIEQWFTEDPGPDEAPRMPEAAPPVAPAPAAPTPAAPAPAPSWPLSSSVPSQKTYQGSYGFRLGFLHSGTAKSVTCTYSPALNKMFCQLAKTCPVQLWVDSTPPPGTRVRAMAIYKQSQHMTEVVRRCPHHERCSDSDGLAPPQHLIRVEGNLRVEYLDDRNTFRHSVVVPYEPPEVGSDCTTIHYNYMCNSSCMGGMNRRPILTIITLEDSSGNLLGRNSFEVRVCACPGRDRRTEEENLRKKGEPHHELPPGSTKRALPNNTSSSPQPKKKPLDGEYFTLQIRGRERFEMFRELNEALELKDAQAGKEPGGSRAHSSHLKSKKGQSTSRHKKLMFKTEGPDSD
Structure (SMILES),AC50,outcome
CC(Cc1ccc(O)c(O)c1)C(C)Cc1ccc(O)c(O)c1 (stereo not drawn),75.1 µM (active),–
CC/C=C\CCOC(C)=O,–,inactive
CCC(=O)OCCc1ccccc1,–,inactive
CC/C=C\CCOC(=O)c1ccccc1,–,inactive
C1COCCN1,–,inactive
CC(CCl)OP(=O)(OC(C)CCl)OC(C)CCl (stereo not drawn),–,inactive
Oc1ccc(Nc2ccccc2)cc1,–,inactive
Nc1ccc(S(=O)(=O)Nc2nccs2)cc1,–,inactive
C#C[C@]1(O)CC[C@H]2[C@@H]3CCc4cc(OC)ccc4[C@H]3CC[C@@]21C,–,inactive
Nc1ccc([N+](=O)[O-])cc1O,–,inactive
CCCCOc1ccc(N)cc1,–,inactive
CCCCCC=O,–,inactive
Cc1cc(C)cc(O)c1,–,inactive
OC[C@@H](O)[C@@H](O)[C@H](O)[C@@H](O)CO,–,inactive
CCc1ccc(C(c2ccc(CC)cc2)C(Cl)Cl)cc1,–,inactive
CCN(CC)c1ccc2c(C)cc(=O)oc2c1,40.9 µM (active) and 38.6 µM (active),–
CCCCNc1ccccc1,–,inactive
CCCCCCCCCCCCCCCC[N+](C)(C)Cc1ccccc1,–,inactive
COC(=O)C1CCC(C(=O)OC)CC1 (stereo not drawn),–,inactive
FC(F)(F)C(F)(F)C(F)(F)C(F)(F)CCI,–,inactive
O=C(C=Cc1ccccc1)OCC=Cc1ccccc1,–,inactive
Cc1ccc(S(=O)(=O)NCl)cc1,–,inactive
CCCCCCOC(=O)c1ccccc1O,–,inactive
